From PubChem BioAssay AID504847 (National Center for Advancing Translational Sciences (NCATS), 2011)
Out of some 400,000 compounds screened, about 3,700 (0.93%) were called active. Not shown: some 3% with an inconclusive outcome. The sample holds actives, similar compounds and a random draw of the others, so the mix is not that of the screen. Unmarked numbers belong to inactive results. Calls follow the shape of the dose curve; as a rule, active = well fitted inhibition curve with a large enough effect; inconclusive = small, poorly fitted or top-dose-only effect, or another doubt; inactive = no such curve, though single readings can be large or run the other way.

These compounds were tested against Vitamin D3 receptor (Homo sapiens) (UniProt P11473) (assay: Inhibitors of the vitamin D receptor (VDR): qHTS). Conditions: VDR-SRC2-3 peptide fluorescence polarization, 2 h; max response, negative = inhibition: active compounds read low.
Sequence of Vitamin D3 receptor (Homo sapiens) (P11473 whole entry, looked up): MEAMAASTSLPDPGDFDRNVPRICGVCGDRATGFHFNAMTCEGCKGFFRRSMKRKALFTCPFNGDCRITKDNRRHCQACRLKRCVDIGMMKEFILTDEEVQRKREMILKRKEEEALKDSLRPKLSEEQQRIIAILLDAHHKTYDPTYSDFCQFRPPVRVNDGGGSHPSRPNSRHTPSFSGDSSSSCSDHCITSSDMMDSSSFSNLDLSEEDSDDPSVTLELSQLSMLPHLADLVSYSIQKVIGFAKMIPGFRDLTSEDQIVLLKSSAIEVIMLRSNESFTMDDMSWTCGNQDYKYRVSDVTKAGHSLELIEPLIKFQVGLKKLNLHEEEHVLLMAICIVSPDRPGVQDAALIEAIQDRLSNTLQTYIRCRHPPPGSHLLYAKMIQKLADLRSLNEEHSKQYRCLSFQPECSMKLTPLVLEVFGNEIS
Outline: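 Measured by FP: displacement of SRC2-3 coactivator peptide from VDR by library compounds, following a two-hour ambient incubation.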
% is scaled to controls: 0 for no effect and ±100 for the full control effect; potency is read from the fitted curve at half-maximal effect.

Compound | Potency | max response, negative = inhibition
CCN1CCN(c2cc(C)c3cc(NC(=O)c4cc(Cl)ccc4OC)ccc3n2)CC1 | – | -8.13%
O=[N+]([O-])c1cccc2ncccc12 | 12.6 µM (active) | –
OC[C@@H]1O[C@H](n2cnc3c(SCc4ccccc4)ncnc32)[C@H](O)[C@H]1O | – | -14.3%
CCOC(=O)C1C/C(=C\C(C)=O)c2cccc(C(F)(F)F)c2O1 (stereo unspecified) | – | -3.65%
O=C(/C=C/c1ccc(Cl)cc1Cl)c1cccnc1 | 20 µM (active) | –
CCOc1ccc(-c2cc3nc(C4CCN(C(=O)OC(C)(C)C)CC4)c(C(=O)Nc4ccc(C(=O)OC)cc4)cn3n2)cc1 | – | -12.8%
O=C(c1ccco1)N1CCC2(CC1)CN(c1ncccn1)C2 | – | -6.75%
COc1ccccc1CNC(=O)c1ccc(NC(=O)N2CC(C)Sc3ccccc32)cc1 (stereo unspecified) | – | -3.93%
Cc1cc(C)cc(-n2ccnc2SCC(=O)Nc2nc3ccccc3s2)c1 | – | -5.28%
CC(=O)c1cc(-c2ccccc2)[nH]c1N1CCCC1 | – | 0%
Cc1c(C(=O)Nc2cccc(Cl)c2)oc2ccc(S(=O)(=O)N3CCOCC3)cc12 | – | -9.71%
CCOc1ccccc1CNC(=O)c1cnc2c(-c3ccc(OCC)c(OCC)c3)c(C)nn2c1C | – | 12.6%
CC1(C)Cc2ccccc2-c2[nH]c(=S)[nH]c(=O)c21 | – | -2%
C=CC(C1=CC(=O)C=CC1=O)c1ccc(O)cc1 (stereo unspecified) | 39.8 µM (active) | –
COc1ccc(CCC(=O)NCc2ccc3c(c2)CCN3C(=O)c2ccc(F)cc2)cc1 | – | 1.51%
COc1cc(Cl)c(C)cc1NC(=O)CCc1nc2cccnc2n1Cc1cccs1 | – | 3.57%
CCC(C(=O)Nc1ccc(C(C)C)cc1)c1ccccc1 (stereo unspecified) | – | -16.3%
Cc1ccc(-c2nn(CC(C)(C)C)c3ncnc(N)c23)cc1 | – | -0.691%
CCNc1ncc2ncc(=O)n(CCc3ccccc3)c2n1 | – | -21%

Compound | Potency | max response, negative = inhibition
CCC1CN(S(=O)(=O)c2cc(-c3cc(C)no3)ccc2C)c2cc(C)ccc2O1 (stereo unspecified) | – | 10.7%
CCc1cc2c(cc3c(=O)n(CC(=O)NCc4cccc(Cl)c4)nc(CC)n32)s1 | – | -17.2%
CCOc1ccc(N(Cc2ccccc2)C(=O)c2nc(S(C)(=O)=O)ncc2Cl)cc1 | 12.6 µM (active) | –
N#Cc1ccccc1Cn1cnc2nc3c(cc2c1=O)CCCC3 | – | -2.58%
Cc1ccc(O)c(NC(=O)CCS(=O)(=O)c2nc(-c3ccc4c(c3)OCO4)cc(C(F)(F)F)n2)c1 | 50.1 µM (active) | –
CC(=O)/C(C)=N\O | – | -2.4%
CCc1ccc(NC(=O)C2CCCN2S(=O)(=O)c2ccc3nc(-c4ccccc4)[nH]c3c2)cc1 (stereo unspecified) | – | 14.5%
Cc1cc(C(=O)COC(=O)CCCN2C(=O)c3ccccc3C2=O)c(C)n1C | – | 11.4%
COc1cccc(N2CCN(S(=O)(=O)c3ccc4c(c3)CCCN4C(C)=O)CC2)c1 | – | 4.58%
CCOC(=O)N1CCN(C(c2cccnc2)c2ccc3cccnc3c2O)CC1 (stereo unspecified) | 39.8 µM (active) | –
O=C(NCc1ccccc1)c1ccc2c(c1)nc1n2CCCCC1 | – | 12.2%
CNC(=O)c1csc(-c2ccccc2)n1 | – | 4.33%
COc1cccc(Cn2c(=O)c(-c3ccccc3)nc3cnc(OC)nc32)c1 | – | -7.36%
CCOC(=O)/C=C/c1ccc(C(F)(F)F)cc1S(=O)(=O)NC(C)(C)C | 79.4 µM (active) | –
O=C(c1ccco1)N(Cc1cccs1)c1ccc(O)cc1 | – | -6.28%
COc1ccc(-n2c(SC)nc(O)cc2=O)cc1 | – | -7.87%
CCCCCCCC1=Cc2ccc(F)cc2C(C(C(=O)OC)C(=O)OC)N1C(=O)OC (stereo unspecified) | – | 2.51%
CCOC(=O)c1cc2c(=O)n3ccccc3nc2n(CC2CCCO2)c1=NC(=O)c1ccc(C(C)(C)C)cc1 (stereo unspecified) | – | -4.97%
Cc1cc(NC(=O)CSc2ncc(C(=O)Nc3ccc(Cl)cc3)c(=O)n2C)no1 | – | 4.19%

Compound | Potency | max response, negative = inhibition
O=C1NN(c2ccccc2)C(=O)/C1=C/c1ccc(-c2cccc(C(=O)O)c2)o1 | 89.1 µM (active) | –
COc1ccc(C2(C#N)CCC(C(=O)O)CC2)cc1OC1CCCC1 (stereo unspecified) | – | 5.35%
COc1ccccc1CNc1nccn(-c2ccc(F)cc2)c1=O | – | 6.76%
CCOc1cc(/C=C(\C#N)C(=O)Nc2ccccc2C)ccc1OCc1cc(=O)n2nc(CC)sc2n1 | – | -13.9%
CC(=O)NCC(O)c1ccc([N+](=O)[O-])cc1 (stereo unspecified) | – | -16.9%
COc1ccc(-c2cc(=O)oc3cc(OCC(=O)N[C@@H](Cc4c[nH]c5ccccc45)C(=O)O)ccc23)cc1 | – | -24.6%
COc1cc(C(=S)NCc2ccccc2)cc(Br)c1O | 50.1 µM (active) | –
O=C(COC(=O)/C=C/c1cn(-c2ccccc2)nc1-c1cccnc1)Nc1ccc(Cl)cc1Cl | – | -8.09%
CC(=O)OCC(=O)[C@@]1(O)CCC2C3CCC4=CC(=O)CC[C@]4(C)C3C(=O)C[C@]21C (stereo partly specified) | – | -10.5%
COc1ccc(CCN2C(=O)c3oc4cc(C)cc(C)c4c(=O)c3C2c2ccccc2F)cc1OC (stereo unspecified) | – | 4.42%
CC1CCCN(C(=O)c2cc(-c3ccco3)nc3ccccc23)C1 (stereo unspecified) | 35.5 µM (active) | –
O=C(NNC(=O)c1ccc2ccccc2c1)c1ccc(Cl)cc1 | – | 18.2%
CCC(=O)N1N=C(c2ccc(OC)cc2)CC1c1cn(-c2ccccc2)nc1-c1cccs1 (stereo unspecified) | – | -4.57%
Nc1ncnc2c1c(I)cn2[C@@H]1C[C@H](N)[C@@H](O)[C@H]1O | – | -8.19%
CCOc1ccc(-n2c(N)c(C(=O)NCC3CCCO3)sc2=S)cc1 (stereo unspecified) | 79.4 µM (active) | –
Cc1ccc(C)c(NC(=O)CSC2=Nc3ccccc3N=C(c3ccc(F)cc3)C2)c1 | – | 4.3%
O=C(NCC1CC1)C1(C(F)(F)F)C/C(=C\CCO)CCCO1 (stereo unspecified) | – | -6.83%
Cc1ccc(Cn2c(C)nc3c(c2=O)c2nc4ccccc4nc2n3Cc2ccco2)cc1 | 56.2 µM (active) | –
